An excerpt weighted towards active compounds, which were near 22% of everything screened.
LmPK inhibitor – LmPK (Leishmania mexicana) enzyme inhibition; purified LmPK, Kinase-Glo ATP luminescence, 1 h; Q27686; Potency, µM (doses to about 57.5 µM), inactives show at the top dose activity change, negative = inhibition, usual class: inhibitors; 290,000 compounds, 0.37% hits; note: potency is the fitted concentration of half-maximal effect; % is set by controls: 0 for no effect and ±100 for the full control effect
Target sequence (Q27686 whole entry, looked up): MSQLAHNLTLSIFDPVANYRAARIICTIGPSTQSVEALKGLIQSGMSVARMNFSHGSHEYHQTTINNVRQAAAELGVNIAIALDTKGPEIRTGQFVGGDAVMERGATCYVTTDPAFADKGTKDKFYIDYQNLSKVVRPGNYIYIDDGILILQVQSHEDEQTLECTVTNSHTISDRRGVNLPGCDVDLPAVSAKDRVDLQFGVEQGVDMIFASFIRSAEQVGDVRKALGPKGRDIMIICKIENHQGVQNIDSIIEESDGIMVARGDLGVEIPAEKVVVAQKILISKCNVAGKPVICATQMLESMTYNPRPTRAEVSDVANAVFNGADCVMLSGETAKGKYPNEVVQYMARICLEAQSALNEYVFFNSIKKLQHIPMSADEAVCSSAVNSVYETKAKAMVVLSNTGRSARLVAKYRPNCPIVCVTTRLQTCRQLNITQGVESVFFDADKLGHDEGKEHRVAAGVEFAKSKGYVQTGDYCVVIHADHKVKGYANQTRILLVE
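Purified LmPK (0.1 nM) converted ADP (0.1 mM) to ATP with PEP (0.5 mM) in imidazole buffer pH 7.2 with KCl and MgCl2, 1 h at room temperature. ATP was read by Kinase-Glo luminescence; data normalized to uninhibited and no-enzyme controls.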
Pf growth 48h – inhibits P. falciparum growth in the first generation, 48 h | AID 504832 | 310,000 compounds, 5.9% hits | P. falciparum luciferase growth in erythrocytes, 48 h | Potency, µM (titrated, usually from 28.7 µM), inactives show top-dose activity change, negative = inhibition, actives largely listed as inhibitors; note: potency is the fitted concentration of half-maximal effect; % is set by controls: 0 for no effect and ±100 for the full control effect
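Parasite viability was followed by luminescence of a genomically integrated firefly luciferase. Cultures held 0.1% parasitemia at 2% hematocrit (final), incubated under 5% CO2 at 37 C.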
CHX counter – counter-screen for Shiga toxin inhibitors: cycloheximide protein synthesis inhibition; max response, %; cell reporter, cycloheximide protein synthesis inhibition counterscreen; 300,000 compounds, 12% hits; in the data active = max response mostly above about 13%, no sharp cut-off; inactive = mostly below about 14%; note: read at 38.3 µM for the half of the compounds with a filed dose; 0% is about no effect
Shiga inhibitor – Shiga toxin inhibition. inhibition, % at 38.7 µM. 290,000 compounds, 9.2% hits. Vero cells, Shiga toxin protein synthesis inhibition reporter; in the data active = inhibition mostly above about 28%, no sharp cut-off; inactive = mostly below about 43%; note: 0% is about no effect
Pf growth 96h – P. falciparum growth inhibition at 96 hour, primary screen for plastid delayed-death inhibitors | P. falciparum luciferase reporter growth, 96 h | Potency, µM (doses to about 28.7 µM), inactives show top-dose activity change, negative = inhibition, actives largely listed as inhibitors | 320,000 compounds, 6.9% hits; note: potency is the fitted concentration of half-maximal effect; % is set by controls: 0 for no effect and ±100 for the full control effect
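P. falciparum expressing integrated firefly luciferase grown in erythrocytes (2% hematocrit, 0.05% parasitemia final) with compounds for 96 hours at 37 C, 5% CO2. Growth inhibition read as loss of luminescence after adding luciferase detection reagent.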
* = called active by the depositor; u = inconclusive; x = no result shown; + = active, no number; [ ] = another dose, or the depositor's remark. Unless noted, calls come from the whole dose curve; as a rule, active = well fitted inhibition curve with a large enough effect; inconclusive = small, poorly fitted or top-dose-only effect, or another doubt; inactive = no such curve, though single readings can be large or run the other way.

SMILES	LmPK inhibitor	Pf growth 48h	CHX counter	Shiga inhibitor	Pf growth 96h
CCN1CCN(C(=O)c2cc3c(s2)-c2c(C)cccc2OC3)CC1	2%	98%	29*	34*	0%
Cc1nc2ccc(NC(=O)c3ccc([N+](=O)[O-])cc3)cc2s1	-2%	25%	14	10	93%
C=C(C)CNC(=S)N/N=C(\C)c1ccc(-n2ccnc2)cc1	3%	x	-3	-10	5.9µM*
COc1ccc(C(=O)Oc2ccc(/C=N/O)cc2)cc1	1%	49%	74*	83*	u
COc1ccc(C2=NN(C(=O)CCC(=O)O)C(c3ccc(OC)c(OC)c3)C2)cc1 (stereo not drawn)	2%	-1%	-1	15	12µM*
CCn1ccnc1CN(C)C(=O)C1CCC(=O)N(Cc2cccc(F)c2)C1 (stereo not drawn)	-1%	20%	-6	16	u
CCc1ccc(Nc2nnc(SCC(=O)Nc3cccc(S(=O)(=O)NC4=NCCCCC4)c3)s2)cc1	2%	17%	49*	+	u
COc1ccccc1NC(=O)NC(=O)c1ccccc1	-5%	201%	23*	59*	-9%
Cc1ccc(S(=O)(=O)N/N=C\c2ccc([N+](=O)[O-])o2)cc1	-1%	4%	10	-7	5%
COc1ccc(-c2nnc(SCC(=O)O)n2Cc2ccccc2)cc1	8%	6%	-2	0	7.4µM*
COc1ccc2nc(C)cc(N3CCN(c4ccccc4)CC3)c2c1	3%	13µM*	-6	3	9.3µM*
CCNC(=S)NNC(=O)c1csc(C)c1	-1%	5%	6	5	-9%
Cc1cccc(C)c1NC(=O)CN(c1ccccn1)S(=O)(=O)c1ccccc1	10%	u	9	10	-1%
COc1cc2c(cc1NC(=O)C1CCCO1)oc1ccccc12 (stereo not drawn)	-5%	150%	50*	134*	x
O=C(NCc1ccco1)c1ccccc1SCC(=O)N1CCCC1	x	u	x	x	-10%
CC(=O)Nc1sc2c(c1-c1nc3ccccc3s1)CCN(C(C)C)C2	2%	3.7µM*	-1	-2	4.1µM*
CCc1nc(Nc2ccccc2)c2oc3ccccc3c2n1	2%	-15%	17	4	0%
Cc1cc(OCC(=O)NC2CCCCC2)ccc1Cl	4%	23%	30*	67*	5%
O=C(COC(=O)CCNS(=O)(=O)c1cccs1)Nc1ccccc1	x	0%	x	x	25%
N#Cc1cnn2ccc(-c3ccc4c(c3)CCC4)nc12	-1%	-6%	12	16	10%
Cc1ccc(OCC(=O)c2cc(C)n(C3CC3)c2C)c([N+](=O)[O-])n1	2%	13%	0	-4	u
CN(C)c1ccc(C(=C2C=CC(=[N+](C)C)C=C2)c2ccccc2)cc1	x	7.6µM*	8	-1	3.8µM*
COc1ccc2ccccc2c1CN1CCN(C(=O)c2ccccc2)CC1	6%	u	-1	-14	78%
O=C(O)C1CC=CCC1C(=O)N1CCN(c2nc(-c3ccccc3Cl)c3cc(Br)ccc3n2)CC1 (stereo not drawn)	-5%	12µM*	-3	-27	u
C=C(C)c1cccc(C(C)(C)NC(=O)Nc2ccc(OC)cc2)c1	1%	-23%[5.75 µM]	-5	28	u
CN(C)CCCNC(=O)/C(=C\c1ccc(-c2cccc([N+](=O)[O-])c2)o1)NC(=O)c1ccccc1	-2%	u	2	-3	11%
CN(CC(=O)Nc1ccc(Cl)c(Cl)c1)C(=O)c1cccc2cccnc12	x	u	x	x	20%
O=[N+]([O-])c1ccc(CNCc2cc(Cl)ccc2O)cc1	x	12µM*	x	x	u
COc1cccc(Oc2nc(-c3ccncc3)nc3ccccc23)c1	4%	u	-3	-3	u
